# Laboratory results reported in PubChem BioAssay (NCI).
# Compounds without any hit were thinned out: in the full panel of roughly 83,000, 20% have a hit.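 Percent growth is the endpoint: 0 to 100 indicates growth inhibition (40 means 60% inhibition), 0 means no net growth, and negative values indicate cell death.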 Values without a mark were called inactive. Activity calls are given as the source filed them.
# System: HCT-116 colon
# Test: NCI-60 one-dose screen, 48 h (100 = growth as untreated, 0 = no growth, -100 = all killed)
# Details: 10 µM
# Description: Growth inhibition of the HCT-116 human tumor cell line is measured as a screen for anti-cancer activity. Cells are grown in 96 well plates and exposed to the test compound for 48 hours. Compounds are tested at a single concentration, which is 10^-5 M for most compounds. The reported endpoint is percent growth (GI% or GIPRCNT), where numbers from 0 - 100% represent growth inhibition, and numbers from -100% - 0 represent cell death. For example, a value of 40 represents 60% growth inhibition. A value of 0 means no net growth occurred over the course of the experiment. A value of -40 indicates 40% of cells at the beginning of the experiment died by the end of the experiment. A value of -100 means all cells are dead at the end of the experiment.
# NCI-60 Human Tumor Cell Lines Screen was performed using the standard one-dose NCI protocol, which is described in more detail at https://dtp.cancer.gov/discovery_development/nci-60/default.htm.
# Compounds with GIPRCNT values below 10 were considered active. Activity score was based on GIPRCNT using the following formula: […]
# Score is 0 for GIPRCNT values of 100 or above, 50 for GIPRCNT values of 0, and 100 for GIPRCNT values of -100.
row,SMILES,growth
1,COc1cccc(-c2nn(-c3ccccc3)cc2-c2ccnc(NCCCNC(=O)Nc3ccc(F)cc3)c2)c1,6.26% (active)
2,Cc1ccc2nc(-c3ccc(-c4nnc(SCC(=O)Nc5ccc(Cl)cc5)o4)cc3)[nH]c2c1,9.37% (active)
3,CCOc1ccc(/C=N/NC(=O)Cn2nc(Cc3ccccc3)c3onc(C)c3c2=O)cc1,10.3%
4,CCCCOc1ccc(Nc2nc3ccccc3nc2Nc2ccc(OCCCC)cc2)cc1,49%
5,O=C(NC(=S)N1CCN(c2ncnc3c2cnn3-c2ccccc2)CC1)c1ccc(Cl)cc1,41.9%
6,C=C1CC[C@H](C(=C)C)[C@H]2C=C(C)C(=O)C3=C(C(=O)[C@@](C)(O)C3)[C@H]12,12.2%
7,Oc1ccc(/C=C2\CCCc3cc4ccc(O)cc4[o+]c32)c(O)c1,15.7%
8,CSc1nc(-c2cccc(C)c2)c2cc(-c3ccccc3)n(C)c2n1,13.5%
9,C/C(=C\c1ccc(O)cc1O)c1ccc2ccc(O)cc2[o+]1,26.9%
10,O=C(CSc1nnc(-c2ccc3nc(-c4ccccc4)[nH]c3c2)o1)Nc1ccc(Cl)cc1,36.4%
11,CCOC(=O)CNC(=O)CN(Cc1ccccc1)C(=O)[C@@]1(C)CCC[C@]2(C)[C@H]3CC4C(C(C)C)=C[C@]3(CC[C@H]21)[C@@H]1C(=O)CCC(=O)[C@H]41,36.5%
12,COc1cccc(/C=C2\N=C(C)N(CCc3ccc(S(N)(=O)=O)cc3)C2=O)c1,97.8%
13,O=C(Cc1ccc2c(c1)CN(C1CCC(=O)NC1=O)C2=O)NCCc1ccccc1 (stereo not given),70.8%
14,O=C(NO)c1ccc(CNC(=O)[C@H]2Cc3c([nH]c4ccccc34)[C@H](c3ccc(Cl)cc3)N2)cc1,1.03% (active)
15,O/N=C(\CSc1nnc(-c2c[nH]c3ccccc23)n1-c1ccccc1)c1ccc(Cl)cc1,0.742% (active)
16,N#Cc1c(NC(=O)c2ccc(C(F)(F)F)cc2C(F)(F)F)sc2c1CCC(=O)C2,0.663% (active)
17,CC(=O)C1=C(C)NC(SCC(=O)Nc2ccc(S(=O)(=O)Nc3cc(C)on3)cc2)=NC1c1ccccc1 (stereo not given),105%
18,Nc1cccnc1/C=N/NC(=S)NCCNC(=O)c1ccc(-n2nc(-c3ccccc3O)nc2-c2ccccc2O)cc1,7.1% (active)
19,O=C(c1ccc(Cl)cc1)C1[C@H](c2ccc(Br)cc2)[C@@H](c2ccccc2)NC12C(=O)Nc1ccc(Br)cc12 (stereo not given in full),1.39% (active)
20,COc1ccc2nc(Cl)c(-c3cc(-c4ccccc4)nc(N)n3)cc2c1,-92.1% (active)

row,SMILES,growth
1,O=C1CCC(N2Cc3c(NCc4ccc(-c5ccccc5)cc4)cccc3C2=O)C(=O)N1 (stereo not given),74.7%
2,N#Cc1c(-c2ccc(F)cc2)nc(SCc2ccc(F)cc2)nc1N1CCOCC1,66%
3,CS(=O)(=O)Nc1ccc(-c2ccc3c(c2)ncn3-c2ccc(NC(=O)Nc3ccc(Cl)c(C(F)(F)F)c3)cc2)cc1,-87.7% (active)
4,CCCn1c(=O)c2[nH]c(-c3ccc(OCc4nc5ccccc5[nH]4)cc3)nc2n(CCC)c1=O,5.38% (active)
5,COc1ccc(-c2nc(-c3ccccc3)c(-c3ccccc3)n2-c2ccc(S(=O)(=O)Nc3ncccn3)cc2)cc1OC,67.4%
6,Brc1ccc(/C=N/Nc2ncnc3sc4c(c23)CCN(Cc2ccccc2)C4)cc1,33.3%
7,COc1ccc(NC(=O)Nc2ccc(OCC(=O)N=Nc3c(O)[nH]c4ccc([N+](=O)[O-])cc34)cc2)cc1,85.6%
8,COc1ccc2[nH]cc(/C=N/Nc3ccc(Br)cn3)c2c1,8.63% (active)
9,COc1ccc(/C=C/C(=O)c2ccc(NC(=O)CN3C(=O)NC(C)(c4ccccc4)C3=O)cc2)cc1 (stereo not given),12.8%
10,CCCSc1nc(NC2CC2)c(C#N)c(-c2ccc(OC)cc2)n1,74.1%
11,Cc1ccc(C(=O)Nc2ccc(-n3c(C)nc4c(cnn4-c4ccccc4)c3=O)cc2)cc1,51.5%
12,COc1cccc(-c2ccnc(/N=C(\N)Nc3ccc(S(=O)(=O)Nc4nc(C)cc(C)n4)cc3)n2)c1,103%
13,O/N=C(\CSc1nnc(-c2c[nH]c3ccccc23)n1-c1ccccc1)c1ccc(Br)cc1,-36.3% (active)
14,NS(=O)(=O)c1ccc(NC(=O)CSc2ccc(-c3ccccc3)nn2)c(Br)c1,48.7%
15,CC(=O)Nc1ccc(-c2cn(-c3cccc(C(=O)Nc4cc(C(F)(F)F)cc(C(F)(F)F)c4)c3)nn2)cn1,10.6%
16,O=C(CNc1nc(-c2ccccc2)cs1)Nc1cccc([N+](=O)[O-])c1,-34.2% (active)
17,O=C1NC(=NC23CC4CC(CC(C4)C2)C3)N/C1=C\c1ccc2ncsc2c1,14.1%
18,O=c1[nH]c2ccccc2cc1CSc1ccc(Nc2nccc(-c3ccc(Cl)cc3)n2)cc1,-38.6% (active)
19,COc1ccc(Nc2nc(N)n(Cc3cccc(Br)c3)n2)cc1,12%
20,O=c1[nH]c2ccc(Cl)cc2cc1CSc1ccc(Nc2nccc(-c3ccc(Cl)cc3)n2)cc1,32.9%
